Assay results published in PubChem BioAssay AID1159580 (chemical genetic matrix, 2015).
In all, about 5,500 compounds went through this assay and about 2,000 (36%) were called active. Inconclusive results (about 18%) are left out. Cut-off read from the data, not from the text of the source: active = normalized growth mostly below about 0.91 (no sharp cut-off); inconclusive = no clear call, values can overlap the other calls; inactive = mostly above about 0.92. The list shows a part of the results.

Assay: chemical genetic growth profiling, strain panel (AID 1159580);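 note: tested at 20 µM; growth read once vehicle control cultures reached saturation at 30 °C; 1 = growth at the plate median or of vehicle wells; lower values mean less growth of the strain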
Conditions: S. cerevisiae deletion strains, growth OD

Measured: normalized growth

Cc1cc(Cl)ccc1NNC(=O)c1snnc1C
active: locus YHR030C, strain SLT2, hits give low values 0.815 | locus YLR113W, strain HOG1, hits give low values 0.84
inactive: locus YAR019C, strain CDC15, hits give low values 0.971 | locus YBL105C, strain PKC1, hits give low values 0.949 | locus YBR135W, strain CKS1, hits give low values 0.967 | locus YBR136W, strain MEC1, hits give low values 0.949 | locus YBR160W, strain CDC28, hits give low values 0.959 | locus YDL017W, strain CDC7, hits give low values 0.951 | locus YDL028C, strain MPS1, hits give low values 0.969 | locus YDL101C, strain DUN1, hits give low values 0.968 | locus YDL108W, strain KIN28, hits give low values 0.955 | locus YDL132W, strain cdc53, hits give low values 0.978 | locus YDL214C, strain PRR2, hits give low values 0.907 | locus YDR052C, strain DBF4, hits give low values 0.957 | locus YDR054C, strain cdc34, hits give low values 0.974 | locus YDR226W, strain ADK1, hits give low values 0.977 | locus YDR477W, strain SNF1, hits give low values 0.907 | locus YER123W, strain YCK3, hits give low values 0.816 | locus YER133W, strain GLC7, hits give low values 0.909 | locus YFL009W, strain cdc4, hits give low values 0.979 | locus YFL029C, strain CAK1, hits give low values 0.957 | locus YFR003C, strain YPI1, hits give low values 0.957 | locus YFR019W, strain FAB1, hits give low values 0.885 | locus YFR028C, strain CDC14, hits give low values 0.958 | locus YGR040W, strain KSS1, hits give low values 0.881 | locus YGR052W, strain FMP48, hits give low values 0.965 | locus YGR092W, strain DBF2, hits give low values 0.824 | locus YHR079C, strain IRE1, hits give low values 0.919 | locus YHR082C, strain KSP1, hits give low values 0.979 | locus YHR205W, strain SCH9, hits give low values 0.919 | locus YIL147C, strain SLN1, hits give low values 0.966 | locus YJL095W, strain BCK1, hits give low values 0.888 | locus YJL128C, strain PBS2, hits give low values 0.943 | locus YJL157C, strain FAR1, hits give low values 0.881 | locus YJR016C, strain ILV3, hits give low values 0.977 | locus YJR066W, strain TOR1 (second series), hits give low values 0.841 | locus YJR066W, strain TOR1, hits give low values 0.972 | locus YKL048C, strain ELM1, hits give low values 0.935 | locus YKL067W, strain YNK1, hits give low values 0.919 | locus YKL101W, strain HSL1, hits give low values 0.914 | locus YKL193C, strain SDS22, hits give low values 0.96 | locus YKL203C, strain TOR2, hits give low values 0.962 | locus YLR133W, strain CKI1, hits give low values 0.891 | locus YLR403W, strain SFP1, hits give low values 0.887 | locus YML070W, strain DAK1, hits give low values 0.865 | locus YMR001C, strain CDC5, hits give low values 0.951 | locus YMR205C, strain PFK2 (second series), hits give low values 0.922 | locus YMR277W, strain FCP1, hits give low values 0.958 | locus YNL006W, strain LST8, hits give low values 0.974 | locus YNL020C, strain ARK1, hits give low values 0.894 | locus YNL161W, strain CBK1, hits give low values 0.956 | locus YNL183C, strain NPR1, hits give low values 0.942 | locus YNL207W, strain RIO2, hits give low values 0.96 | locus YNL222W, strain SSU72, hits give low values 0.956 | locus YNL307C, strain MCK1 (second series), hits give low values 0.794 | locus YOL078W, strain AVO1, hits give low values 0.954 | locus YOL136C, strain PFK27, hits give low values 0.885 | locus YOR061W, strain CKA2, hits give low values 0.866 | locus YOR119C, strain RIO1, hits give low values 0.96 | locus YOR231W, strain MKK1, hits give low values 0.878 | locus YOR329C, strain SCD5, hits give low values 0.963 | locus YPL031C, strain PHO85, hits give low values 0.911 | locus YPL153C, strain RAD53, hits give low values 0.881 | locus YPL204W, strain HRR25, hits give low values 0.874 | locus YPL209C, strain IPL1, hits give low values 0.943 | locus YPL256C, strain CLN2, hits give low values 0.881 | locus YPR025C, strain CCL1, hits give low values 0.955 | locus YPR106W, strain ISR1, hits give low values 0.976 | locus YPR111W, strain DBF20, hits give low values 0.979 | strain NNK1, hits give low values 0.955 | strain TSCII, hits give low values 0.962
